BCR signal inh = chronic active BCR signaling inhibition; Potency, µM (highest dose often 46.1 µM), without a hit: at the highest dose activity change, negative = inhibition, actives largely listed as inhibitors; ABC-DLBCL IkBa-CBG/CBR reporter, luminescence ratio, 4 h; 340,000 compounds, 0.05% hits; active = well fitted inhibition curve with a large enough effect in the signal ratio, with a control signal flat, not every such curve was filed as active; inconclusive = small, poorly fitted or top-dose-only effect, or effect the other way, or a change in a side signal; the % refers to the signal ratio;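 note: potency is the fitted concentration of half-maximal effect; plate controls were basal doxycycline-induced cells for no effect and cells given 10 µM MG132 for full effect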
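TMD8 ABC-DLBCL cells carrying doxycycline-inducible green luciferase fused to IkappaBalpha plus unfused red luciferase were exposed to compounds (up to 46 uM) for 4 hrs at 37C. Activity came from the overlap-corrected green/red luminescence ratio.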
TDP1 cell CPT = DT40-hTDP1 cell growth loss with CPT; Potency, µM (titrated, usually from 46.2 µM), for inactives: at the top dose activity change, negative = growth inhibition, hits mostly inhibitors; chicken DT40 Tdp1-/-;hTDP1 cells + 20 nM CPT, ATP luminescence, 48 h; 420,000 compounds, 12% hits; AID 686979; note: potency is the fitted concentration of half-maximal effect; % is set by controls: 0 for no effect and ±100 for the full control effect; nearly all actives have a fitted effect of over 55% in size
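Chicken DT40 Tdp1-/- cells stably complemented with human TDP1 were seeded at 400 cells/well in medium containing 20 nM camptothecin, exposed to pin-transferred compounds, and grown at 37 °C for at least 48 hr. Viability was read as ATP luminescence.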
IL-1B inflam inh = inhibitors of inflammasome signaling (IL-1 beta secretion). THP-1 LPS/ATP IL-1B secretion, AlphaLISA, 16 h; hits give low values. activity change, % at 57.5 µM. 360,000 compounds, 4.7% hits. AID 743279; in the data active = activity change below about -50%; inconclusive = mostly about -30% to -49%; note: % is set by controls: 0 for no effect and ±100 for the full control effect
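THP-1 cells pretreated 1 hr with compounds (up to 57.5 uM final), then stimulated with LPS (250 ng/mL final) plus ATP (1.25 mM final); secreted IL-1B measured by AlphaLISA after 16 hr, decreased signal indicating inhibition.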
SW480 rerep = DNA re-replication induction in SW480 cells; SW480 DNA re-replication, Hoechst DNA content imaging, 48 h; Potency, µM (highest dose often 46.1 µM), for inactives: at the highest dose re-replication activation, actives largely listed as activators; 340,000 compounds, 1.8% hits; note: potency is the fitted concentration of half-maximal effect; % of control where 0% means no effect; nearly all actives have a fitted effect of over 55% in size
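Quantitative HTS format with DMSO vehicle controls; 48 hr drug incubation at 37 C, then 40 min Hoechst staining and scanning imager measurement at 405 nm excitation.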
MCF10A rerep = induces DNA re-replication in MCF 10a normal breast cells. AID 624296. 350,000 compounds, 2.9% hits. Potency, µM (doses to about 46.1 µM), inactives show at the top dose activity, positive = re-replication, actives largely listed as activators. MCF 10A DNA re-replication, Hoechst nuclear intensity, 48 h; note: potency is the fitted concentration of half-maximal effect; % of control where 0% means no effect; nearly all actives have a fitted effect of over 50% in size
DT40 TDP1 no CPT = qHTS for Inhibitors of human tyrosyl-DNA phosphodiesterase 1 (TDP1): qHTS in cells in absence of CPT | Potency, µM (doses to about 46.2 µM), without a hit: at the top dose activity change, negative = growth inhibition, actives largely listed as inhibitors | 420,000 compounds, 15% hits | DT40 Tdp1-/- hTDP1 cells, no CPT, ATP luminescence, 48 h; note: potency is the fitted concentration of half-maximal effect; % is set by controls: 0 for no effect and ±100 for the full control effect; nearly all actives have a fitted effect of over 55% in size
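Stably hTDP1-transfected Tdp1-null chicken DT40 cells were treated with library compounds minus camptothecin and grown for at least 48 hr at 37 °C, after which cellular ATP was quantified by luminescence.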
* = called active by the depositor; u = inconclusive; x = not tested or not shown; ! = repeats disagree; [ ] = dose if it differs, or a comment. Most compounds without a hit are left out; they make up all but 19% or so of the library. Unless noted, calls come from the whole dose curve; as a rule, active = well fitted curve in the direction sought with a large enough effect; inconclusive = small, poorly fitted or top-dose-only effect, or another doubt; inactive = no such curve, though single readings can be large; an effect the other way counts as inactive or inconclusive.

SMILES	BCR signal inh	TDP1 cell CPT	IL-1B inflam inh	SW480 rerep	MCF10A rerep	DT40 TDP1 no CPT
CC(=O)CCc1ccc(OCC(=O)Nc2cccc(S(=O)(=O)N(C)c3ccccc3)c2)cc1	1.2%	-7.6%	-7.6	0.5%	u	u
COc1ccc(COC(=O)Nc2cc3c(C(F)(F)F)nn(C)c3s2)cc1	-8.7%	-3.5%	-0.8	-5.5%[9.22 µM]	10.0%	-1.9%
S=C(NCCN1CCOCC1)Nc1ccc(-c2nc3ccccc3[nH]2)cc1	u	-7.7%	0.0	-1.0%	1.03µM*	u
COc1ccccc1Cc1c(-c2ccco2)nc2ccc(Cl)cn12	x	16.4µM*	0.4	x	x	23.1µM*
COc1ccccc1Cc1c(-c2ccc(C#N)cc2)nc2ccc(C)cn12	x	u	u	x	x	18.4µM*
Cc1ccc(S(=O)(=O)N/N=C\c2ccc([N+](=O)[O-])o2)cc1C	4.1%	18.4µM*	-22.7	5.1%	4.7%	u
COc1cccc(NC(=O)CSc2nc3cc(OC)c(OC)cc3c3nc(-c4ccccc4)nn23)c1	x	5.9%	x	x	x	-24.8%
COc1ccccc1/C=N/NC(=O)CC(=O)NCc1cccnc1	u	29.1%	-0.1	-3.1%	1.2%	-10.7%
CCOc1ccc(N2CC(c3nc4ccccc4n3Cc3cccc(Cl)c3)CC2=O)cc1 (configuration not stated)	x	u	x	x	x	16.4µM*
OCC1(CCOc2ccccc2)CCN(Cc2cn[nH]c2-c2ccc(F)cc2)CC1	u	2.6%	-57.1*	u	15.8%	u
COc1ccc(NC(=O)c2ccccc2[N+](=O)[O-])cc1	0.6%	-13.0%	0.9	-1.5%	3.2%	-8.7%
CC1(C)CC(=O)C2=C(C1)OC1=C(C(=O)CC(C)(C)C1)C2c1ccc(O)cc1O	u	2µM*	-104.4*	3.16µM*	u	3.98µM*
COc1ccc2c(c1)C(=O)CC(O)(C(F)F)O2 (configuration not stated)	-9.1%	1.7%	2.2	-23.4%	0.0%	-6.7%
COC(=O)c1cc(NC(=O)Nc2ccc3snnc3c2)cc(C(=O)OC)c1	x	-12.1%	x	x	x	-5.1%
O=C(CNc1cccc2ccccc12)N/N=C/c1ccc([N+](=O)[O-])o1	u	6.51µM*	-25.4	u	u	4.11µM*
CC(=O)Nc1ccccc1-c1nc2cc(C#N)c(C#N)cc2[nH]c1=O	u	20.6µM*	7.9	-28.0%	-1.2%	20.6µM*
N#Cc1ccccc1S(=O)(=O)N1CCN(C(=O)CCNS(=O)(=O)c2ccc(Cl)cc2)CC1	x	-22.9%	-22.5	-27.0%	12.4%	-23.5%
Cc1cc2cc(C(c3nnnn3Cc3ccco3)N3CCc4ccccc4C3)c(=O)[nH]c2cc1C (configuration not stated)	1.9%	u	-57.7*	-2.8%[9.22 µM]	13.9%	23.1µM*
CC(C)(CO)[C@@H](O)C(=O)NCCCO	x	-17.5%	x	-4.7%	1.7%	5.3%
O=C(NCC(c1cccnc1)N1CCN(c2ccc(F)cc2)CC1)c1ccc2c(c1)OCO2 (configuration not stated)	u	16.4µM*	-14.9	-1.5%	2.0%	8.2µM*
COC(=O)c1ccccc1-c1ccc(/C=C2\C(=O)N(c3ccccc3)N=C2c2ccccc2)o1	-1.8%	-20.0%	12.9	-2.3%	5.7%	u
CCOc1ccc(CCNC(=O)c2ccc(CS(=O)Cc3cccc(Cl)c3)o2)cc1 (configuration not stated)	4.8%	u	u	-2.6%	3.8%	14.6µM*
CCC1CN(CCC(=O)N2CCN(c3ncccn3)CC2)Cc2cc(OC)ccc2O1 (configuration not stated)	x	-2.9%[9.04 µM]	x	x	x	-13.6%
CC(NC(=O)COC(=O)/C(=C/c1cccs1)c1cccs1)c1ccccc1 (configuration not stated)	-7.6%	u	-16.8	6.6%	16.0%	18.4µM*
COc1cc(C(=O)/C=C/c2cccnc2)c([N+](=O)[O-])cc1OC	u	5.17µM*	-99.8*	4.9%	23.1µM*	5.8µM*
SMILES	BCR signal inh	TDP1 cell CPT	IL-1B inflam inh	SW480 rerep	MCF10A rerep	DT40 TDP1 no CPT
CN(C)c1ccc(-c2sc(Nc3ccccc3)n[n+]2-c2ccc(F)cc2)cc1	u	u	44.0	-3.9%	4.0%	u
O=C(Nc1cccc(OC(F)(F)F)c1)C1Cc2c(-c3cccc(F)c3)ccnc2O1 (configuration not stated)	x	u	-89.2*	x	x	u
CCOc1ccc(C2=CS/C(=C(\C#N)c3nnc4n3CCCCC4)N2CC)cc1	u	u	-4.3	0.6%	1.5%	23.1µM*
COc1ccccc1C(=O)N[C@@H]1c2ccccc2C2(CCN(Cc3nccs3)CC2)[C@H]1OC	x	-10.8%[9.04 µM]	x	x	x	-83.5%
Cc1ccc(-c2nnc(SCC(=O)NCCC(C)C)nc2-c2ccc(C)cc2)cc1	x	5.8µM*	x	x	x	13µM*
CCCn1c(=O)[nH]c(=O)c2c1nc(-c1ccc(OC(F)(F)C(F)C(F)(F)F)cc1)n2CCOC (configuration not stated)	8.8%	u	25.9	-5.5%	9.9%	16.4µM*
CC(=O)c1ccc(Nc2nc3ccccc3nc2NS(=O)(=O)c2cccs2)cc1	u	14.6µM*	-0.7	-5.6%	14.6µM*	9.2µM*
CCNC(=O)/C(C#N)=C/c1c(N2CCN(c3ccc(OC)cc3)CC2)nc2c(C)cccn2c1=O	5.6%	u	-61.6*	u	14.7%	20.6µM*
O=C1C=CC(=O)C(C2=C3C(=O)N(CCc4ccccc4)CC(=O)N3CCC2)=C1	u	1.3µM*	u	u	7.31µM*	1.3µM*
O=C(O)[C@@H]1[C@@H]2C[C@@H]2CN1c1ncccc1[N+](=O)[O-]	0.0%	-5.8%	12.4	-0.4%	15.1%	3.7%
O=C(O)c1ccccc1C(c1ccccc1)c1ccccc1O (configuration not stated)	x	-8.3%	6.8	9.9%	0.3%	u
CCC(C)c1ccc(O[C@@H]2O[C@H](CO)[C@@H](O)[C@H](O)[C@H]2NC(C)=O)cc1 (some centres not stated)	x	-5.3%[9.04 µM]	x	x	x	4.6%[9.04 µM]

Source: PubChem BioAssay (National Center for Advancing Translational Sciences (NCATS))
